This is a sample that favours compounds with a hit; in the whole collection about 1.8% have one here.
GLP1R ag: activates the human GLP-1 receptor. P43220. HEK293 GLP-1R CRE-luciferase, luminescence, 4-6 h; cells express a hypersensitive GLP-1R form. Potency, µM (series often up to 45.6 µM), inactives show at the top dose activation, usual class: activators. 0.007% of 380,000 active. AID 624172; further: % of control where 0% means no effect
Target sequence (P43220 whole entry, looked up): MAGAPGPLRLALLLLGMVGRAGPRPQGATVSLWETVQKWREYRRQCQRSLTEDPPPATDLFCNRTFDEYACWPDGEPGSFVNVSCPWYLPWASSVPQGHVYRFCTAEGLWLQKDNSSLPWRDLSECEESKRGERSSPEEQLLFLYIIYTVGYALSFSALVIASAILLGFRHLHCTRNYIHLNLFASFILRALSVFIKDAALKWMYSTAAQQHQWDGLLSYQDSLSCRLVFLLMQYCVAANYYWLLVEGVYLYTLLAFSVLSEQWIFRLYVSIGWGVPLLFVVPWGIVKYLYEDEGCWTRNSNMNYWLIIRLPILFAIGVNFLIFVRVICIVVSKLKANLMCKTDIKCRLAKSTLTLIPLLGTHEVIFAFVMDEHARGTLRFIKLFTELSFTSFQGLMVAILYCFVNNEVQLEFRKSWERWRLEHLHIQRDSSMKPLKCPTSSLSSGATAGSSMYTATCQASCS
PTHR1 agonist: PTHR1 (human) receptor agonism | Q03431 | Potency, µM (series often up to 115 µM), for inactives: top-dose activation, most hits filed as activators | 0.075% of 410,000 active | AID 743266 | HEK293 GP2 PTHR1 cells, GloSensor cAMP luminescence, 1 h; further: nearly all actives have a fitted effect of over 55% in size
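HEK-293-derived GP2 cells expressing PTHR1 and a GloSensor cAMP reporter, 3,000/well, plated overnight, given luciferin plus IBMX (each 0.5 mM as added) for 1 h at 37 °C, then compound for 1 h at 37 °C. Luminescence was read after 15 min at room temperature.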
RGS4 inhibitor: blocks human RGS4-accelerated GTP hydrolysis; 0.039% of 390,000 active; Transcreener GDP fluorescence polarization, RGS4-accelerated GTP hydrolysis; Potency, µM (series often up to 114 µM), without a hit: at the top dose activity change, negative = inhibition, hits mostly inhibitors; P49798; AID 504845; further: on the % scale 0 is the no-effect control and ±100 the full control effect; nearly all actives have a fitted effect of over 75% in size
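MLSMR compounds (23 nl, pin-transferred) preincubated 10 min at room temperature with a 500nM (2x) first reagent, then RGS4 at 900nM (2x) plus Transcreener GDP mix added; fluorescence polarization (620/688 nm) read before and after 90 min at 30 °C.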
KAT2A inh: blocks human GCN5L2 histone acetyltransferase | AID 504327 | 0.21% of 390,000 active | GCN5L2 HAT assay, ThioGlo1 CoA-SH fluorescence | Potency, µM (series often up to 58.9 µM), for inactives: at the top dose activity change, negative = inhibition, hits mostly inhibitors; further: on the % scale 0 is the no-effect control and ±100 the full control effect
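GCN5L2 (20 nM) in 50mM HEPES pH 7.5, 0.1mM EDTA, 0.01% Tween-20 preincubated 15 min with compounds at room temperature. Reaction started with H3(1-25) 75uM, acetyl-CoA 70uM, ThioGlo1 50uM; CoA-thiol fluorescence (Ex340/Em540) read at 0 and 20 min.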
GLP-1R inv ag: acts as inverse agonist at human GLP-1 receptor; P43220; HEK293 GLP-1R CRE-luciferase, luminescence, 24 h; GLP-1R form is constitutively active; Potency, µM (highest dose often 38.3 µM), inactives show at the highest dose activity change, negative = inhibition, hits mostly inhibitors; 1.6% of 410,000 active; AID 624417; further: on the % scale 0 is the no-effect control and ±100 the full control effect; nearly all actives have a fitted effect of over 55% in size
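Luminescence readout: a drop in cAMP-driven luciferase signal flags inverse agonism at a constitutively active GLP-1R stably expressed in HEK293. Compound exposure lasted 24 hr at 37 deg C, 5% CO2.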
HEK293 tox: cytotoxic in the GLP-1 receptor inverse agonist counter-screen | HEK293 cAMP-luciferase reporter cells, luminescence, 24 h | Potency, µM (series often up to 38.3 µM), without a hit: top-dose activity change, negative = inhibition, hits mostly inhibitors | 0.13% of 410,000 active | AID 624418;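 further: loss of luciferase light is scored as toxicity; on the % scale 0 is the no-effect control and ±100 the full control effect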
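MLSMR compounds, 24 hr on cells at 37 deg C/5% CO2; luminescence after luciferase reagent (12 min RT). Inhibition counted as the undesired cytotoxic outcome.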
* hit, by the source's call; i = inactive; ? = inconclusive; . = not tested or not shown; ! = a repeat was not active; [ ] = dose if it differs, or a comment. The call rests on the fitted dose curve; in most records, active means well fitted curve in the direction sought with a large enough effect; inconclusive means small, poorly fitted or top-dose-only effect, or another doubt; inactive means no such curve, though single readings can be large; an effect the other way counts as inactive or inconclusive. Potency means the concentration at half of the fitted maximal effect.

SMILES	GLP1R ag	PTHR1 agonist	RGS4 inhibitor	KAT2A inh	GLP-1R inv ag	HEK293 tox
CCCN1C(=O)c2ccccc2NC1c1ccc(OC)c(CSc2ccccn2)c1 (stereo not given)	17%	i	-2%	-3%	13µM*	5%
COc1ccc(CCNC(=O)c2ccc3c(c2)N(Cc2ccc(C)cc2)CCS3)cc1OC	6%	-8%	8%	-19%	?	0%
C[C@H]1O[C@@H](O[C@H]2[C@@H](O)C[C@H](O[C@H]3[C@@H](O)C[C@H](O[C@H]4CC[C@@]5(C)[C@H](CC[C@@H]6[C@@H]5C[C@@H](O)[C@]5(C)[C@@H](C7=CC(=O)OC7)CC[C@]65O)C4)O[C@@H]3C)O[C@@H]2C)C[C@H](O)[C@@H]1O	-10%	-32%	1.7µM*!	-4%	-84%	-41%
Cc1ccc2c(c1)N(C(=O)Nc1cccc3c1CCCC3)CC(C)O2 (stereo not given)	.	-31%	9%	-2%	10µM*	24%
O=C(Nc1ccc(Cl)cc1C(=O)N1CCOCC1)c1cccc([N+](=O)[O-])c1	.	.	.	0%	.	.
CN(C)S(=O)(=O)c1ccc(NC(=O)Cc2ccc(S(=O)(=O)N3CCOCC3)s2)cc1	8%	i	-6%	-27%	7%	15%
O=C(/C=C/c1ccc(Cl)cc1Cl)OCC(=O)N1CCCC1	3%	-34%	-52%	-6%	2%	-13%
COC(=O)c1ccc(NC(=O)CN(Cc2ccccc2)S(=O)(=O)c2ccc(C)cc2)cc1	.	-6%	0%	2%	10µM*	2%
O=C(NCc1ccccc1)C(c1ccccc1)n1c(-c2ccccn2)nc2ccccc21 (stereo not given)	.	-1%	.	.	7.9µM*	-2%
CC(C)CCC(O)(CCC(C)C)C(=O)NNc1ccccc1	-3%	-17%	-6%	2%	?	-5%
COc1ccccc1C(=O)NC(=O)Nc1ccc(-c2cc(C(F)(F)F)nn2-c2ccccc2)cc1	.	-84%	-6%	-6%	-2%	-5%
Cc1ccc(Oc2c(C=O)c3ccccc3n2C)cc1	-4%	-5%[57.5 µM]	4%	-7%	5µM*	-16%
Cc1[nH]c(-c2ccc(F)cc2)cc1C(=O)N1CCN(c2ccccc2F)CC1	3%	i	-35%	-26%	?	1%
COC(=O)CNC(c1ccccc1)c1cc(C)ccc1NC(=O)CNC(=O)OCc1ccccc1 (stereo not given)	7%	i	16%	-3%	?	-23%
Cc1ccccc1OCCNc1cc(N2CC(C)NC(C)C2)ccc1[N+](=O)[O-] (stereo not given)	-3%	-14%	-5%	-12%	7.9µM*	?
COc1ccc(C2Nc3ccccc3C(=O)N2Cc2ccco2)cc1CN1C(=O)c2ccccc2C1=O (stereo not given)	14%	-5%	2%	-3%	?	-5%
Cc1cccc(NC(=S)NC(NC(=O)c2ccco2)C(Cl)(Cl)Cl)c1 (stereo not given)	-10%	-53%	-14%	-9%	1.1µM*	?
CSc1ccc(NC(=O)Nc2cccn(Cc3ccccc3F)c2=O)cc1	-13%	-93%	-15%	-2%	?	6%
Cc1cc(-c2nnc(CCC(=O)N(C)C(C)c3cccs3)o2)no1 (stereo not given)	-2%	-13%	-6%	-9%	-6%	2%
CCC(=O)N1CCc2cc(S(=O)(=O)NC(C(=O)NCCc3cccc(C)c3)C(C)C)ccc21 (stereo not given)	.	10%	-25%	0%	8%	2%
COc1ccc(C2c3[nH]c4ccccc4c3C[C@H]3C(=O)N(C4CCN(Cc5ccccc5)CC4)CC(=O)N23)cc1OC (stereo not given in full)	-5%	i	-31%	4%	13µM*	-16%
CN1CCN(C(=S)NC(=O)c2ccccc2Cl)CC1	-6%	i	-45%	1%	-19%	-13%
CCN(CC)S(=O)(=O)c1cc(-c2ccc(=O)n(C(C)C(=O)Nc3cccc(C#N)c3)n2)ccc1C (stereo not given)	.	-66%	-9%	-10%	-3%	-5%
COC(=O)N/N=C/c1cn(CCOc2ccccc2)c2ccccc12	24%	i	-6%	-11%	?	5%
